KB-V1 cytotox: KB-V1 MDR subline cytotoxicity. hit rate 3.4% among 400,000. Potency, µM (doses to about 46.1 µM), usual class: cytotoxic. KB-V1 MDR cells viability, CellTiter-Glo, 72 h. AID 1347076; further: potency means the concentration at half of the fitted maximal effect; nearly all actives have a fitted effect of over 60% in size
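KB-V1 MDR subline cells in DMEM (phenol-red free, 10% FBS) exposed to compounds in qHTS concentration series for 72 h at 37 degrees C. Viability read by CellTiter-Glo luminescence; concentration-effect curves fitted after normalization and correction.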
KB-3-1 tox: kills parental KB-3-1 adenocarcinoma cells; KB-3-1 viability, CellTiter-Glo ATP luminescence, 72 h; Potency, µM (series often up to 46.1 µM), most hits filed as cytotoxic; hit rate 1.4% among 400,000; AID 1347075; further: potency means the concentration at half of the fitted maximal effect; nearly all actives have a fitted effect of over 60% in size
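KB-3-1 parental drug-naive adenocarcinoma cells in DMEM/10% FBS, incubated 72 h at 37 C with pin-transferred compounds across a concentration series. Viability by CellTiter-Glo luminescence; concentration-response curves fitted after normalization.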
HT1080-NT tox: kills 2HG-producing HT-1080-NT fibrosarcoma cells; HT-1080-NT fibrosarcoma viability, CellTiter-Glo ATP luminescence, 48 h; Potency, µM (series often up to 46.1 µM), inactives show top-dose activity, negative = less viability, actives largely listed as cytotoxic; hit rate 1.6% among 360,000; AID 686970;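 further: NT is the 2HG producing partner of a matched IDH1 knockdown line; potency means the concentration at half of the fitted maximal effect; 0% = DMSO-treated cells and -100% = media-only wells without cells; nearly all actives have a fitted effect of over 55% in size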
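HT-1080-NT; 750 cells/well; 5% FBS RPMI; 48 h compound, 37 degrees C; CellTiter-Glo luminescence; curve fitting and curve-class assignment.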
IL1B secr inh: blocks inflammasome-driven IL-1 beta release; hit rate 4.7% among 360,000; THP-1 LPS/ATP IL-1B secretion, AlphaLISA, 16 h; hits give low values; activity change, % at 57.5 µM; in the data active means activity change below about -50%; inconclusive means mostly about -30% to -49%
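Secreted IL-1B measured by AlphaLISA bead assay after 16 h compound exposure of THP-1 cells; compounds (final up to 57.5 uM) added 1 h before LPS (250 ng/mL) and ATP (1.25 mM) stimulation; lower signal means less secretion.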
HT1080 IDH1KD tx: kills HT-1080 cells with IDH1 knockdown; hit rate 2% among 360,000; AID 686971; HT-1080 IDH1 knockdown viability, ATP luminescence, 48 h; Potency, µM (titrated, usually from 46.1 µM), for the others: at the top dose activity, negative = toxicity, most hits filed as cytotoxic;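 further: potency means the concentration at half of the fitted maximal effect; 0% = DMSO wells and -100% = cell-free medium wells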
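% activity derives from luminescence (CellTiter-Glo), normalised to DMSO and no-cell wells. HT-1080-IDH1KD cells, 750/well, had 48 h compound exposure at 37 °C.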
An asterisk follows results filed as active; i = inactive; u = inconclusive; x = no result given. This is a sample that favours compounds with a hit; in the whole collection about 8.8% have one here. Unless noted, the call rests on the fitted dose curve; in most records, active means well fitted curve in the direction sought with a large enough effect; inconclusive means small, poorly fitted or top-dose-only effect, or another doubt; inactive means no such curve, though single readings can be large; an effect the other way counts as inactive or inconclusive. Unless noted, on the % scale 0 is the no-effect control and ±100 the full control effect.

SMILES | KB-V1 cytotox | KB-3-1 tox | HT1080-NT tox | IL1B secr inh | HT1080 IDH1KD tx
COc1ccc(/C=N/NC2=NCCCCC2)c(OC)c1 | i | i | 19.9% | 20.6 | 3.6%
COc1cccc(NC(=S)N2CCN(C(c3ccccc3)c3ccccc3)CC2)c1 | i | i | -3.0% | -12.9 | -4.4%
Cc1ccc2c(=O)cc(C(=O)Nc3c(C(=O)Nc4cccc(Cl)c4)oc4ccccc34)oc2c1 | u | i | x | x | x
Cc1ccc(F)cc1C(=O)N1CCCCC1c1cc(C(=O)Nc2cccc(C#N)c2)no1 (stereo not given) | i | i | 1.3% | 1.9 | 0.0%
C=C1c2ccccc2S(=O)(=O)N(Cc2ccccc2)C1COCc1ccccc1 (stereo not given) | i | i | -1.7% | -3.1 | 1.1%
COc1ccc(-c2csc(NC(=O)CSCC(=O)Nc3cc(C)on3)n2)cc1 | u | i | 3.1% | 17.3 | 11.2%
CSCCCN1CCCC(CO)(Cc2ccc(F)cc2)C1 (stereo not given) | i | i | 1.8% | -11.5 | -2.9%
CC(=O)N1CCC2(CC1)C/C(=N\NC(=S)Nc1ccccc1F)c1cc(O)ccc1O2 | i | u | u | -76.0* | u
O=C1CCCCC1(O)Cc1ccc2c(c1)OCO2 (stereo not given) | i | i | -0.7% | -13.0 | 2.1%
CC(C)Oc1ccc(CNC(=O)c2ccc(NC(=O)N3CC(C)Sc4ccccc43)cc2)cc1 (stereo not given) | i | u | x | x | x
OC(CN(c1ccccc1)c1ccccc1)Cn1cnc2ccccc21 (stereo not given) | 18.4µM* | u | u | -12.2 | u
COc1cccc(NC(=O)Nc2ccc3c(c2)nc(C)n3C)c1 | u | i | -12.1% | -12.5 | -1.3%
O=C(Nc1nnc(-c2ccc(F)cc2)o1)C1CCCN1S(=O)(=O)c1cccs1 (stereo not given) | u | i | 7.8% | -76.3* | 4.5%
CCc1ccc(N2C(=O)CSC23C(=O)N(Cc2ccc(C)cc2)c2ccccc23)cc1 (stereo not given) | 11.6µM* | u | x | x | x
CCCC[C@@H]1Cc2[nH][nH]c(=O)c2[C@H](c2ccc(C(C)C)cc2)O1 | i | i | 22.3% | -64.6* | 0.6%
O=C(Nc1cnn(Cc2ccc(Cl)cc2Cl)c1)c1noc2c1CCCC2 | 10.3µM* | i | -12.2% | -11.3 | -17.5%
COC(=O)c1ccc2c(c1)C(NC(C)=O)CCc1cc(OC)c(OC)c(OC)c1-2 (stereo not given) | 0.82µM* | 0.146µM* | 0.0065µM* | -72.6* | u
CCc1ccc(NC(=O)CSc2nc3ccccc3c(=O)n2CCCN2CCC(C)CC2)cc1 | u | u | u | -99.9* | 20.6µM*
COc1cc(/C=N\NC(=O)c2ccc(Cl)cc2)ccc1Oc1ccc([N+](=O)[O-])cn1 | i | i | -13.3% | -16.4 | -13.6%
CC1CCC(C(C)C)C(OC(=O)Cn2c(-c3ccc(F)cc3)[n+](C)c3ccccc32)C1 (stereo not given) | i | u | 18.4µM* | -101.0* | 10.3µM*
O=C(NCc1ccc(F)cc1)c1cc(-c2ccc(Cl)cc2)n[nH]1 | i | i | x | x | x
Cc1scc(C(=O)N/N=C/c2ccc(OC(C)C)cc2)c1C | i | i | -9.3% | -69.8* | -28.7%
N=c1c2c(-c3ccccc3)c(-c3ccccc3)n(Cc3ccco3)c2ncn1CCO | i | i | 18.4µM* | u | 18.4µM*
CC1CC(C)CN(S(=O)(=O)c2ccc(NC(=O)CN3C(=O)NC(C)(c4ccccc4)C3=O)cc2)C1 (stereo not given) | i | i | -1.8% | 0.7 | 2.6%
O=C1NC[C@H](CCCCN2C[C@H](Cc3ccc(O)cc3)N(CCc3ccccc3)C(=O)C2=O)N(CC2CCCCC2)C1=O | i | i | 17.8% | -2.2 | 14.6µM*
OC(C1=C/C(=C\c2ccncc2)c2ccccc21)c1ccncc1 (stereo not given) | 16.4µM* | u | x | x | x
Cc1cc(N2CCN(Cc3nc(-c4ccc(Cl)cc4)oc3C)CC2)cc(C)n1 | u | u | 20.6µM* | x | 20.6µM*
CCCCN(C(=S)Nc1cccc(C)c1C)c1c(N)n(CCC)c(=O)[nH]c1=O | u | i | -0.9% | 15.1 | 2.1%
Cc1ccc(NC(=O)Nc2cccc([N+](=O)[O-])c2)cc1F | 16.4µM* | u | 14.6µM* | -94.7* | 11.6µM*
Cc1nc(SC2CC(=O)N(c3cc(Cl)cc(Cl)c3)C2=O)nc2c1CCCC2 (stereo not given) | i | i | -18.8% | 24.8 | -22.9%

Bioassay records: PubChem BioAssay, National Center for Advancing Translational Sciences (NCATS)
